About 8,800 targets were measured; listed, in parts, are those with a hit and a random draw of the rest. About 0.5% of all pairs of compound and target were hits. Unmarked numbers belong to inactive results.

This note sets out measurements from the supplement of paper PMC10849652.

Common to all, as to test: log2 fold change, soluble protein after heating vs DMSO (PISA); higher = thermal stabilisation; K562 lysate, 10 uM; active = over 0.2 and 3.5 SD of the protein, either way, in both replicates (recomputed)
Compound in assay [1]: C1=CC=C(C=C1)[C@H](COC2=CC3=C(C=C2)NC(=O)N3)NC(=O)C4=CC=CN(C4=O)CC5=CC(=C(C=C5)F)F
Summed up: (§1)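 Quantification was by TMTpro 16plex LC-MS/MS with equalised channel sums, applied to the supernatant after 21,000xg for 90 min. Samples were crude K562 extract at 1 mg/mL protein in PBS pH 7.4 with 1 mM MgCl2, treated with 10 μM compound for 30 min, heated for 3 min across 48°C-58°C, pooled and brought to 0.5% NP-40 at 4°C. Values are log-two fold changes in thermal stability relative to solvent controls, from duplicates.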

Compound in assay [2]: CC1=C(SC2=C1C(=N[C@H](C3=NN=C(N32)C)CC(=O)N)C4=CC=C(C=C4)Cl)C
Summed up: as §1

Compound in assay [3]: CC1=C2C(=CC=C1)N=C(N(C2=O)C3=CC=CC=C3C)CN4C=NC5=C(N=CN=C54)N
The method in brief: as §1

Compound in assay [4]: Cc1sc2c(c1C)C(c1ccc(Cl)cc1)=N[C@@H](CC(=O)OC(C)(C)C)c1nnc(C)n1-2
Summed up: as §1

Compound in assay [5]: c1ccc([C@@H]2C[C@H]2NC2CCNCC2)cc1
The method in brief:
as §1

UniProt Q9BXS6, sequence (Q9BXS6 whole entry, looked up): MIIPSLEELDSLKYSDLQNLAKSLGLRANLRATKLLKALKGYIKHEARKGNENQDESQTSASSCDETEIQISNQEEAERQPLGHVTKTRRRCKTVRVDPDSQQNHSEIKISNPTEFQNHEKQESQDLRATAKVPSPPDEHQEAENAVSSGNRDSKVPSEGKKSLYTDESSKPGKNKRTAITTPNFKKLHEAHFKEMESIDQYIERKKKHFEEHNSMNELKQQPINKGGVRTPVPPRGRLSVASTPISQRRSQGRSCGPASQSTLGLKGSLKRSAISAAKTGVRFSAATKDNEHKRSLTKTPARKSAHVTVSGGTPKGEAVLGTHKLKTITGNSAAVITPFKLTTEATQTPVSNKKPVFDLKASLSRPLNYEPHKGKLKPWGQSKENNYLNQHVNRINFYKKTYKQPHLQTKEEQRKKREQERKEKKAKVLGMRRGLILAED
UniProt P04150, sequence (P04150 whole entry, looked up): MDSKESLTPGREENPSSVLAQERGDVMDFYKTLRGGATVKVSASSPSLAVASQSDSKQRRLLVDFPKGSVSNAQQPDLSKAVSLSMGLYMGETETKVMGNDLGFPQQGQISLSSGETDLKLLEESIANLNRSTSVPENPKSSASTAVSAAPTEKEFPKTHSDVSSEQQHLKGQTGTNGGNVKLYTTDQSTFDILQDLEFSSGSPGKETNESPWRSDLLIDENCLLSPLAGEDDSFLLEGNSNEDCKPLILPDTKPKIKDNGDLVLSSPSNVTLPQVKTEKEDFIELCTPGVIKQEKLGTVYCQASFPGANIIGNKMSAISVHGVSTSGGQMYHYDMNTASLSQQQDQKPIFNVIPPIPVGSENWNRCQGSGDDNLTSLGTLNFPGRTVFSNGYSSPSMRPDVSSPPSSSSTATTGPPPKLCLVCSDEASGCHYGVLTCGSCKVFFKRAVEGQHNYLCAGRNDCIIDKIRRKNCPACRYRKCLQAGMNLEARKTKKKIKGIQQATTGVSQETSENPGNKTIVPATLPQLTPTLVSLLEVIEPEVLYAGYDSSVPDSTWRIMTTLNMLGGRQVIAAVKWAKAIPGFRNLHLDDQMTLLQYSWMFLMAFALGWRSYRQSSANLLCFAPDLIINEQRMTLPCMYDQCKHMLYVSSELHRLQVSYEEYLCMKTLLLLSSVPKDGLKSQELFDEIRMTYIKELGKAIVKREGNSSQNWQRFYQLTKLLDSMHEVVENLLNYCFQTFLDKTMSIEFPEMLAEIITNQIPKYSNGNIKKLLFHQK
UniProt Q6ZNJ1, sequence (Q6ZNJ1 whole entry, looked up): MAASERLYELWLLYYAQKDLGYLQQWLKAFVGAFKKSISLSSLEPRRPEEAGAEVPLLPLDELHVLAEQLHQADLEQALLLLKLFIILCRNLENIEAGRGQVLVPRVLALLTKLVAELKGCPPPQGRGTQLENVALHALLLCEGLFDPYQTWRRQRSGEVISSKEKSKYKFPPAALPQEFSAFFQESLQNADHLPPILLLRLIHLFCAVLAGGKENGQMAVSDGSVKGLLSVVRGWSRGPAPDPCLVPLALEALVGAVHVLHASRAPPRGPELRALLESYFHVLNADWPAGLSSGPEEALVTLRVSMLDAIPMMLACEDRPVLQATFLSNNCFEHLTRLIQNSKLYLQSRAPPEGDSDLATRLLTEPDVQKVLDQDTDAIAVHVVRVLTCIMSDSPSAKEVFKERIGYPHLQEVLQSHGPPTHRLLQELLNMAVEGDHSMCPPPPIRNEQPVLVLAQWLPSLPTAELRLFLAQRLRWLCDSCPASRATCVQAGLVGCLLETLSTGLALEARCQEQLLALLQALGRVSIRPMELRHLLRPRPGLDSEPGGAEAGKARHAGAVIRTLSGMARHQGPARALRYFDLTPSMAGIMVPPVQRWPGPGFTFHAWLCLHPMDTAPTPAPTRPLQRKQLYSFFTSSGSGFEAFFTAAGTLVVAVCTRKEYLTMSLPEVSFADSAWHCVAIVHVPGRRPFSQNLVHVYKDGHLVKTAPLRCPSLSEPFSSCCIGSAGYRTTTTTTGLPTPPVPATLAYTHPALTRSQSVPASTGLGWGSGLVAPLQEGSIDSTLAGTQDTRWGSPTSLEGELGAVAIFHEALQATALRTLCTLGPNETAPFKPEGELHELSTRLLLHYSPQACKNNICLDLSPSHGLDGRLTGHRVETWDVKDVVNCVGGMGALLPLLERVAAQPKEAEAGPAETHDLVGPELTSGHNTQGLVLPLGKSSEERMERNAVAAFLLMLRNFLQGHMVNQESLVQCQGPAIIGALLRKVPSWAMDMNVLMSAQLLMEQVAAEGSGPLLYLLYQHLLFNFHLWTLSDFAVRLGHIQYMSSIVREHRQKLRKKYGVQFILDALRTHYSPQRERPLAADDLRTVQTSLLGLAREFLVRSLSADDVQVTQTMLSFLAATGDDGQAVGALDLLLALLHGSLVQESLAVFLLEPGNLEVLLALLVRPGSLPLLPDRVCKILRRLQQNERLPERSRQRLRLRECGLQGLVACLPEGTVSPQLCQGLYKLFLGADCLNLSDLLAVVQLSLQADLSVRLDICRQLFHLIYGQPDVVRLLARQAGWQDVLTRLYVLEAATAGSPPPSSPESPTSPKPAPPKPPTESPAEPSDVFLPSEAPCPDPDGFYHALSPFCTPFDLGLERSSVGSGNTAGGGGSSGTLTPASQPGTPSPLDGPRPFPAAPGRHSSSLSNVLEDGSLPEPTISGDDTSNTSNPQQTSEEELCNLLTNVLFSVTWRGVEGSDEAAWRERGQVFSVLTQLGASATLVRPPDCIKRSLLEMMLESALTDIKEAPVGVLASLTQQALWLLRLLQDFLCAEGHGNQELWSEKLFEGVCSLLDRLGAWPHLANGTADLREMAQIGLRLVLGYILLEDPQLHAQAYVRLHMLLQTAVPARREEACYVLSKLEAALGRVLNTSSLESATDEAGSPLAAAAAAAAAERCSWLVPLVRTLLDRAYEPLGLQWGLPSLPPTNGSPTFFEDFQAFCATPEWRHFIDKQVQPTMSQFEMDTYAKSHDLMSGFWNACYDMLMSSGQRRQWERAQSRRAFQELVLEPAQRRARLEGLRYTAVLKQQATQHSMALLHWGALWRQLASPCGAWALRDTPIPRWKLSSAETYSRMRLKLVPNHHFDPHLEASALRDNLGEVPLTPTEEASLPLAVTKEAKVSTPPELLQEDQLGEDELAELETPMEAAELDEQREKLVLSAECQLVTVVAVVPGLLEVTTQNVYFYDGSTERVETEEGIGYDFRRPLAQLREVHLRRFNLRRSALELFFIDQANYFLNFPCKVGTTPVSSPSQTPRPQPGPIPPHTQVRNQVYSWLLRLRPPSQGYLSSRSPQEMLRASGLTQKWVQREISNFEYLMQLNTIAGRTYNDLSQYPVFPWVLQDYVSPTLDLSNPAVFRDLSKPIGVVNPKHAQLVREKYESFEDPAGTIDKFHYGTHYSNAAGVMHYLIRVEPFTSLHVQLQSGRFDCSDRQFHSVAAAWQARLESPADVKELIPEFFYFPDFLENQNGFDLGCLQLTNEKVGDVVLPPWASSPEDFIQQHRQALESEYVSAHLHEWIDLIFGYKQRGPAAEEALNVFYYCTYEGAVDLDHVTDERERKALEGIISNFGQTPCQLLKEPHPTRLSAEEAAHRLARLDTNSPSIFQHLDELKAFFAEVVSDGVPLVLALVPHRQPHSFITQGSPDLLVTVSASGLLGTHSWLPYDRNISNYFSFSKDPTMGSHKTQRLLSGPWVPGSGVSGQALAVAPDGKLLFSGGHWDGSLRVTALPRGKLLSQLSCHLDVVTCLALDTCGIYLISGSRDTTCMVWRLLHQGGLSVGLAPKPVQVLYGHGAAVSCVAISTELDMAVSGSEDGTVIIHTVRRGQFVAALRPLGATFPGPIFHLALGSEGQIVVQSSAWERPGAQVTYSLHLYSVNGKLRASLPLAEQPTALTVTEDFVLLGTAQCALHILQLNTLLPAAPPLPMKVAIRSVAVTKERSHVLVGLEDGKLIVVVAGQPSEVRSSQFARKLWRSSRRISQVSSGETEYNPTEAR
UniProt Q6N063, sequence (Q6N063 whole entry, looked up): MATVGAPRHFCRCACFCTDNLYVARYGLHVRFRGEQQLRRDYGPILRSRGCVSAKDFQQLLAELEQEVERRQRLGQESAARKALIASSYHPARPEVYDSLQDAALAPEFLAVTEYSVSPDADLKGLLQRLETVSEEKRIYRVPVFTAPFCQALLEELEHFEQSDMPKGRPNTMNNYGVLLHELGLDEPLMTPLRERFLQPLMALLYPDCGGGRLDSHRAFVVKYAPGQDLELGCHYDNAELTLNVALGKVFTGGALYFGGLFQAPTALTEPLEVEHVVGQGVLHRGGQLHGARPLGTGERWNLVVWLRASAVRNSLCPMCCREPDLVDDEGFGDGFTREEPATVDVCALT
UniProt Q9Y6C9, sequence (Q9Y6C9 whole entry, looked up): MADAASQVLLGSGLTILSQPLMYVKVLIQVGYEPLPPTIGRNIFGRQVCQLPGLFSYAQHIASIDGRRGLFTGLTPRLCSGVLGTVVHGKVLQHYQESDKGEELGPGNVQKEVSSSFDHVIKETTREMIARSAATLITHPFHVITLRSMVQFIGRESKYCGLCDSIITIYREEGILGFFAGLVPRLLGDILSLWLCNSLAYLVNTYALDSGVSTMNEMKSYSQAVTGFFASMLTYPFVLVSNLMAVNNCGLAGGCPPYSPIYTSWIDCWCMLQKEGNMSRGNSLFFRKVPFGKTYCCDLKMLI
UniProt Q96DH6, sequence (Q96DH6 whole entry, looked up): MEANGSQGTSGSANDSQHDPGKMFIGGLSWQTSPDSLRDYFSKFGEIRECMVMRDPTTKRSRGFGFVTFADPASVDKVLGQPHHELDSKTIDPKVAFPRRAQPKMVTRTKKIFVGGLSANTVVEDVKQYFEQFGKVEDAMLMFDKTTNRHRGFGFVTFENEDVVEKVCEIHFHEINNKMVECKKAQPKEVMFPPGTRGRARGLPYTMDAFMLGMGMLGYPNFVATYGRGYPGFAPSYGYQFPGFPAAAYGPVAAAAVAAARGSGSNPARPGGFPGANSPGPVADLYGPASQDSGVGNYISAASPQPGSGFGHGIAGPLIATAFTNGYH
UniProt Q9BRA0, sequence (Q9BRA0 whole entry, looked up): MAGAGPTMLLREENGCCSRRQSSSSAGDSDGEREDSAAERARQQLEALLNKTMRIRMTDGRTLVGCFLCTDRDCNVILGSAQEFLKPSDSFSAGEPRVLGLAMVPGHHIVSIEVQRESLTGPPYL

Consider NMRAL1 (UniProt Q9HBL8), for which the log2 fold change was -0.09 in assay [1]; 0.049 in assay [2]; 0.009 in assay [3]; -0.071 in assay [4]; -0.027 in assay [5].
Taken in the same sequence, the figures for NFATC1 (UniProt O95644) were -0.006, 0.047, -0.017, 0.003 and -0.127.
Taken in the same sequence, the figures for NUB1 (UniProt Q9Y5A7) were -0.011, 0.029, 0.025, 0.013 and 0.039.
On to NUP205 (UniProt Q92621), for which the log2 fold change is -0.042 in assay [1]; -0.019 in assay [2]; 0.045 in assay [3]; 0.006 in assay [4]; -0.001 in assay [5].
For MTCH2 (UniProt Q9Y6C9), the log2 fold change is 0.013 in assay [1]; 0.001 in assay [2]; -0.006 in assay [3]; -0.014 in assay [4]; -0.083 in assay [5].
Turning to MTFP1 (UniProt Q9UDX5), the log2 fold change in assay [1] was 0.005; in assay [2] it was -0.058; in assay [3] it was 0.03; in assay [4], 0.079; in assay [5], -0.222.
For MTA2 (UniProt O94776), the log2 fold change in assay [1] is 0; in assay [2], 0.015; in assay [3], -0.004; in assay [4], 0.015; in assay [5], 0.031.
Regarding NBEAL2 (UniProt Q6ZNJ1), the log2 fold change was -0.047 in assay [1]; 0.055 in assay [2]; 0.015 in assay [3]; -0.029 in assay [4]; 0.044 in assay [5].
Taken in the same sequence, the figures for NR3C1 isoform 3 (UniProt P04150) were 0.292 (active), 0.034, -0.001, -0.035 and 0.084.
NCAPH2 (UniProt Q6IBW4): the log2 fold change was 0.027 in assay [1]; -0.001 in assay [2]; 0.035 in assay [3]; -0.005 in assay [4]; 0.024 in assay [5].
Taken in the same sequence, the figures for NCOR2 (UniProt C9J0Q5) were 0.045, 0.033, -0.031, 0.048 and -0.006.
Taken in the same sequence, the figures for NFIC (UniProt P08651) were 0.023, 0.018, -0.056, 0.052 and -0.177.
For NUSAP1 (UniProt Q9BXS6), the log2 fold change is 0.039 in assay [1]; 0.018 in assay [2]; -0.001 in assay [3]; 0.026 in assay [4]; -0.223 in assay [5].
Taken in the same sequence, the figures for OGFOD2 (UniProt Q6N063) were -0.079, 0.049, -0.07, 0.033 and 0.076.
The like results for NAA38 isoform 2 (UniProt Q9BRA0) were, in that order, -0.002, 0.02, 0.063, -0.005 and -0.344 (active).
The like results for MSI2 (UniProt Q96DH6) were, in that order, -0.007, -0.007, -0.001, 0.048 and 0.071.
Take MYH11 isoform 2 (UniProt P35749): the log2 fold change is 0.037 in assay [1]; -0.021 in assay [2]; 0.004 in assay [3]; -0.065 in assay [4]; 0.025 in assay [5].
As to NF1 (UniProt P21359), the log2 fold change in assay [1] was -0.03; in assay [2] it was -0.01; in assay [3], 0.03; in assay [4], -0.009; in assay [5] it was 0.016.
Taken in the same sequence, the figures for NUF2 (UniProt Q9BZD4) were -0.03, 0.008, 0.018, 0.007 and 0.016.
The like results for NMT1 (UniProt P30419) were, in that order, 0.004, 0.002, -0.002, 0.011 and 0.004.
As to MRPS12 (UniProt O15235), the log2 fold change in assay [1] was 0; in assay [2], 0.019; in assay [3], 0.053; in assay [4] it was 0.039; in assay [5] it was 0.026.
MT-CYB (UniProt P00156): the log2 fold change in assay [1] is 0.062; in assay [2], -0.091; in assay [3], -0.052; in assay [4], -0.132; in assay [5], -0.468.
Taken in the same sequence, the figures for OCRL (UniProt Q01968) were 0.018, 0.056, 0.003, 0.013 and -0.017.
Take NCOR1 (UniProt O75376): the log2 fold change in assay [1] was -0.009; in assay [2] it was 0.002; in assay [3], 0.035; in assay [4], 0.015; in assay [5], 0.001.
NAA30 (UniProt Q147X3): the log2 fold change is 0 in assay [1]; 0.018 in assay [2]; 0.033 in assay [3]; 0.02 in assay [4]; -0.013 in assay [5].
As for MTHFD1, A0A384N5Y3, the log2 fold change is -0.003 in assay [1]; -0.002 in assay [2]; 0.015 in assay [3]; 0.018 in assay [4]; 0.071 in assay [5].
